Many of the other results were omitted from the sample, so hits are more common in it than they were.
CHX counter = counter-screen hit for Shiga toxin inhibitors, cycloheximide; cell reporter, cycloheximide protein synthesis inhibition counterscreen; max response, %; 300,000 tested, 12% active; in the data active = max response mostly above about 13%, no sharp cut-off; inactive = mostly below about 14%; also: read at 38.3 µM for the half of the compounds with a filed dose; 0% is about no effect
Shiga inhibitor = inhibitors of Shiga toxin in Vero cells; inhibition, % at 38.7 µM; 290,000 tested, 9.2% active; Vero cells, Shiga toxin protein synthesis inhibition reporter; in the data active = inhibition mostly above about 28%, no sharp cut-off; inactive = mostly below about 43%; also: 0% is about no effect
AmpC detergent = blocks E. coli AmpC beta-lactamase in detergent assay. 370,000 tested, 0.041% active. AID 485294. AmpC hydrolysis of nitrocefin, absorbance 480 nm, 0.01% Triton. Potency, µM (titrated, usually from 114 µM), for the others: at the highest dose activity change, negative = inhibition, hits mostly inhibitors. P00811;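 also: potency is read from the fitted curve at half-maximal effect; 0% = no-compound wells and -100% = no-enzyme wells; nearly all actives have a fitted effect of over 25% in size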
Target sequence (P00811 whole entry, looked up): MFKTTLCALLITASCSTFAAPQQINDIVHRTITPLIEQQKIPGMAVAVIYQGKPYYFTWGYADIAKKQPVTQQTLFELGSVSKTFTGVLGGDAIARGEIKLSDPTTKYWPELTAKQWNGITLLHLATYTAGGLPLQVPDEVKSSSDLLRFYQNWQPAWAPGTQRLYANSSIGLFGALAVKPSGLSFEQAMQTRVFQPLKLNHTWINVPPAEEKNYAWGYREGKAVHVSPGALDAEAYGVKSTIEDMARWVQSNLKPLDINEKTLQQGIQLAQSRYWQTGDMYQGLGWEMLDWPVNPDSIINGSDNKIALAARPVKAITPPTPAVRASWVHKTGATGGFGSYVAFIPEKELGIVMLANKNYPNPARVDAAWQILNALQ
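20 mM phosphate pH 7.0 + 0.01% (detergent screen) or 0.0001% Triton X-100; 5.3 nM AmpC reagent; cpd preinc 15 min RT; nitrocefin (800 uM stock) to start; A480 q20 s × 4 min; Activity was normalised to no-enzyme and no-compound control wells.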
AMA1-RON2 inh = AMA1-RON2 (P. falciparum) interaction inhibition | 360,000 tested, 0.2% active | AlphaScreen AMA1-biotinylated RON2 peptide binding | Potency, µM (top dose mostly 58.2 µM), inactives show at the highest dose activity change, negative = inhibition, hits mostly inhibitors | AID 720542;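 also: potency is read from the fitted curve at half-maximal effect; 0% = vehicle wells and -100% = peptide control; nearly all actives have a fitted effect of over 45% in size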
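AMA1 (3D7) with his tag at 25 nM final met compounds first, then biotinylated RON2 peptide at 25 nM; detection used donor plus acceptor beads, 10 µg/mL apiece, read by AlphaScreen after 30 min at room temperature.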
SARS PLP yeast = inhibitors of SARS-CoV papain-like protease in yeast | 330,000 tested, 0.19% active | Potency, µM (doses to about 32.9 µM), for the others: at the highest dose activity, positive = growth rescue, usual class: activators | S. cerevisiae expressing SARS-CoV PLpro, growth rescue | AID 485353; calls by dose curve; also: potency is read from the fitted curve at half-maximal effect; 0% is about no effect; nearly all actives have a fitted effect of over 55% in size
AmpC no deterg = blocks E. coli AmpC beta-lactamase in detergent-free assay; P00811; AmpC nitrocefin hydrolysis, absorbance 480 nm, 0.0001% Triton; Potency, µM (series often up to 57.1 µM), for the others: top-dose activity change, negative = inhibition, most hits filed as inhibitors; 330,000 tested, 0.52% active; AID 485341;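 also: potency is read from the fitted curve at half-maximal effect; plate controls were no compound for no effect and no enzyme for full effect; nearly all actives have a fitted effect of over 20% in size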
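AmpC (5.3 nM in the dispensed reagent) in 20 mM phosphate pH 7.0 with 0.01% (detergent screen) or 0.0001% Triton X-100 was preincubated with compounds for 15 min at room temperature. Nitrocefin was then added from an 800 uM solution, and hydrolysis was followed at 480 nm.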
An asterisk follows results filed as active; u = inconclusive; x = no result shown; [ ] = another dose, or the depositor's remark. Unless noted, calls follow the shape of the dose curve; as a rule, active = well fitted curve in the direction sought with a large enough effect; inconclusive = small, poorly fitted or top-dose-only effect, or another doubt; inactive = no such curve, though single readings can be large; an effect the other way counts as inactive or inconclusive.

SMILES	CHX counter	Shiga inhibitor	AmpC detergent	AMA1-RON2 inh	SARS PLP yeast	AmpC no deterg
COC(=O)c1sccc1NC(=S)Nc1cc(C)cc(C)c1	-3	-4	u	79%	0%	-24%
CCOc1cc(N2CCOCC2)c(OCC)cc1NC(=O)CN1CCSC1=O	x	x	1%	u	-8%	-8%
COc1ccc(NC(=O)c2nc(C)c(C3(C)CC(c4cccnc4)=NO3)s2)cc1 (stereo not given)	-1	-2	-1%	5%	-1%	81%
COc1ccc(-c2noc(-c3ccco3)n2)cc1OC	43*	139*	u	14%	x	x
CCc1ccc(-c2ccc(SCc3ccccn3)nn2)cc1	41*	103*	1%	2%	2%	-14%
O=C(O)c1ccccc1Cc1ccccc1	-2	-5	x	x	x	x
Cn1c(N)c(C(=O)CSc2nnc(C3CC3)n2-c2ccccc2)c(=O)n(C)c1=O	x	x	-13%	-9%[11.6 µM]	0%	-7%
O=C(CS(=O)(=O)Cc1ccccc1)Nc1ccc2c(c1)OCO2	16	34	1%	-10%	0%	-20%
CCCCN1C(C(=O)Nc2cc(C)on2)=C(O)c2ccccc2S1(=O)=O	-2	-3	u	-25%	-2%	-47%
Fc1ccc(N2CCN(c3cnc4ccccc4n3)CC2)cc1	49*	91*	-14%	18%	-2%	0%
O=C(Nc1cccnc1Cl)c1cc(-c2ccco2)on1	41*	83*	u	-4%	5%	-12%
O=C(O)CNS(=O)(=O)c1ccc(Br)s1	-2	-16	u	1%	3%	-3%
CC(/C=C/C=C/c1ccccc1)=N/NC(=O)c1ccc2c(c1)OCCO2	31*	63*	-3%	33%	0%	-9%
COc1ccc(NC(=S)N2CCC(C(=O)c3ccc(OC)cc3)CC2)cc1	0	3	-1%	11%	-2%	-2%
C/C(CC(=O)Nc1ccc(F)cc1)=N\NC(=O)Cc1csc(N)n1	-2	-2	-15%	62%	-3%	-9%
COC(=O)c1sc(NC(=O)C(C)c2ccccc2)nc1C (stereo not given)	9	42	-12%	5%[11.6 µM]	-41%	-17%
CCc1c(C)nc(SCC(=O)c2cccs2)c(C#N)c1C	39*	40	u	2%	-9%	-53%
O=C(/C=C/c1ccccc1)CC(=O)c1ccccc1O	25*	27*	-1%	82%	0%	-42%
COc1ccc(-c2nn(-c3ccccc3)cc2C=O)cc1[N+](=O)[O-]	1	-6	u	8%	-6%	-3%
Cc1ccc(-c2ccc(C(=O)NCc3ccccc3)o2)c2ccccc12	-2	-11	u	-20%	-12%	-37%
CC(C)CN(CCCNC(=O)CN1N=C(c2ccccc2)CCC1=O)CC(C)C	x	x	8%	x	x	x
Cc1cc(N2C(=O)C(=O)/C(=C(/O)c3ccc(F)cc3)C2c2cccc(Br)c2)no1 (stereo not given)	1	-3	-12%	16%	0%	-11%
CCc1cc2cc(C(=O)Nc3ccccc3F)sc2s1	30*	97*	-6%	2%	-3%	-36%
O=C(Nc1ncc([N+](=O)[O-])s1)c1cccc([N+](=O)[O-])c1	43*	105*	10%	0%	-8%	-8%
CN(C)c1oc(COc2ccccc2F)nc1C#N	29*	59*	-7%	-13%	-2%	-13%
SMILES	CHX counter	Shiga inhibitor	AmpC detergent	AMA1-RON2 inh	SARS PLP yeast	AmpC no deterg
CCCCOc1ccc(-c2cnc3ccccc3n2)cc1	45*	60*	-11%	-21%	9%	-20%
N/C(=N\OC(=O)c1ccccc1)C(C(=O)NOC(=O)c1ccccc1)C1CCCCC1 (stereo not given)	x	x	x	31%	x	x
CC1(c2ccccn2)Nc2ccccc2-c2nc3ccccc3n21 (stereo not given)	15	27	-2%	53%	-6%	-25%
FC(F)(F)C1=Nc2cccc3cccc(c23)N1	x	x	u	u	0%	8.9µM*
CCC(=O)Nc1ccc(NC(=O)c2ccccc2Cl)nc1	21*	26	-4%	-8%	-3%	-45%
N#Cc1c(/N=C/c2ccc(-c3ccc(C(=O)O)c(Cl)c3)o2)sc2c1CCCC2	x	x	-7%	-5%	1%	-26%
Nc1c(-c2ccccc2)sc2ccc3ccccc3[n+]12	12*	22	0%	6%	14%	-39%
O=C(CCC(=O)N1CCc2ccccc21)Nc1ccccc1	2	11	u	-5%	-8%	-17%
Cc1cc(NC(=O)c2ccc(Cl)cc2Cl)no1	42*	x	u	0%	1%	-3%
COc1ccc(OCCn2c(=N)n(CCO)c3ccccc32)cc1	4	-13	-16%	-8%	6%	20%
COc1cccc(-c2cc3nc(C)cc(N4CCN(C(=O)c5ccoc5)CC4)n3n2)c1	x	x	x	-21%	x	x
O=C(O)c1ccc2c(c1)C(=O)N(c1ccc(Cl)cn1)C2=O	-2	-7	u	-1%	-2%	0.63µM*
Cc1ccc(SCC(=O)Nc2ccc(O)c(-c3nc4cc(C)ccc4o3)c2)cc1	x	x	23%	x	x	x
O=C(/C=C/Nc1ccc(F)c(Cl)c1)c1ccccc1	44*	59*	1%	-3%	11%	-10%
CCOc1ccc(-c2nc(CSc3nnc(N)s3)cs2)cc1OC	33*	85*	-6%	-6%	-1%	-17%
Cc1cc2nn(-c3ccc(F)cc3)nc2cc1NC(=O)c1ccc(C(C)(C)C)cc1	x	x	-1%	x	x	x
COC(=O)Cc1c(C)c2ccc(OCC(C)=O)c(C)c2oc1=O	43*	92*	-2%	-7%	-3%	-19%
C/C(=N\Nc1nc(C)cc(-c2ccccc2)n1)c1cccc(N)c1	16*	23*	u	71%	-2%	-6%
CC(C)(C)c1ccc(OCCCn2ccnc2)cc1	8.4*	15	-1%	u	-5%	13%
CCCCCc1nnc(NC(=O)OCCC)s1	14*	27	1%	0%	-10%	-21%
O=C(Nc1ccc2c(c1)C(=O)OC2)c1ccccc1Cl	26*	23	7%	1%	1%	-10%
CC(C)(C)c1ccc(NC(=S)NCc2cccs2)cc1	23*	54	-1%	76%	13%	-47%
COc1ccc(C(C)(O)c2nc(-c3csc4ccccc34)cs2)cc1 (stereo not given)	x	x	x	-4%	x	x
COc1cccc(/C=C/C(=O)Nc2ccccc2N2CCOCC2)c1	29*	44	-1%	-1%	-3%	2%
